{
  "source": "the supplement of paper PMC13380429",
  "note": "Values without a mark were called inactive.",
  "data": [
    {"test_system": "Vero E6 infected with SARS-CoV-2", "experiment": "SARS-CoV-2 infection rate relative to infected DMSO; higher = more infection, active = 60 or less", "conditions": "24 h", "values": [
      {"compound": "CCN(CC)C(=O)N[C@H]1C[C@@H]2c3cccc4[nH]cc(c34)C[C@H]2N(C)C1", "note": "[terguride] (10 µM)", "SARS-CoV-2 infection rate": "110%"},
      {"compound": "Cc1cccc(C)c1NC(=O)CN1CCN(CCCC(c2ccc(F)cc2)c2ccc(F)cc2)CC1", "note": "[lidoflazine] (10 µM)", "SARS-CoV-2 infection rate": "76.5%"},
      {"compound": "OC1=c2ccccc2=C(NC2CCCCC2)/C1=C\\c1ccccc1", "note": "(0.833333 µM)", "SARS-CoV-2 infection rate": "85.5%"},
      {"compound": "C[C@H]1[C@@H](O)O[C@@H]2O[C@@]3(C)CC[C@H]4[C@H](C)CC[C@@H]1[C@@]24OO3", "note": "(10 µM)", "SARS-CoV-2 infection rate": "84%"},
      {"compound": "CC(C)c1onc(-c2c(Cl)cccc2Cl)c1COc1ccc(/C=C/c2cccc(C(=O)O)c2)c(Cl)c1", "note": "(10 µM)", "SARS-CoV-2 infection rate": "96.5%"},
      {"compound": "Fc1ccc(C(OCCN2CCN(C/C=C/c3ccccc3)CC2)c2ccc(F)cc2)cc1", "note": "(10 µM)", "SARS-CoV-2 infection rate": "65.5%"},
      {"compound": "C[C@@H]1CN(CCCn2c3ccccc3c3ccccc32)C[C@H](C)N1", "note": "[rimcazole] (10 µM)", "SARS-CoV-2 infection rate": "19.5% (active)"},
      {"compound": "C[C@H]1C[C@H]2[C@@H]3CCC4=CC(=O)C=C[C@]4(C)[C@@]3(F)[C@@H](O)C[C@]2(C)[C@@]1(O)C(=O)CO", "note": "[betamethasone] (10 µM)", "SARS-CoV-2 infection rate": "111%"},
      {"compound": "CC(C)(C=O)Cc1cc(C(C)(C)C)c(O)c(C(C)(C)C)c1", "note": "(10 µM)", "SARS-CoV-2 infection rate": "94%"},
      {"compound": "CC(=O)O[C@]1(C(C)=O)CC[C@H]2[C@@H]3C=C(C)C4=CC(=O)CC[C@@H]4[C@H]3CC[C@@]21C", "note": "[nomegestrol-acetate] (10 µM)", "SARS-CoV-2 infection rate": "95%"},
      {"compound": "CC(C)(C)C(=O)C(Oc1ccc(Cl)cc1)n1ccnc1", "note": "(stereo not drawn) [climbazole] (10 µM)", "SARS-CoV-2 infection rate": "91.5%"},
      {"compound": "Cc1cc(O)ccc1Cl", "note": "[chlorocresol] (10 µM)", "SARS-CoV-2 infection rate": "95.5%"},
      {"compound": "CCOc1cc2ncc(C#N)c(Nc3ccc(F)c(Cl)c3)c2cc1NC(=O)/C=C/CN(C)C", "note": "[pelitinib] (10 µM)", "SARS-CoV-2 infection rate": "110%"}
    ]}
  ]
}
